H9c2 protect: myocardial damage modulation in H9c2 cells; H9c2 cardiomyocytes, H2O2 injury protection, ATPLite, 2 h; protection from H2O2 cell death, % at 20 µM; actives 0.63% (n = 360,000); AID 588492;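 active = compounds giving at least 50% protection of heart cells from peroxide-induced death in the single-dose screen, raw or plate-pattern-corrected value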;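 note: 0% = DMSO wells with peroxide and 100% = DMSO wells without peroxide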
PfGluPho inh: PfG6PD (Plasmodium falciparum) enzyme inhibition; inhibition, % at 20 µM; PfGluPho enzyme, NADPH resazurin-diaphorase fluorescence; actives 0.78% (n = 350,000);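 active = inhibition reaching at least a set limit at 20 µM in the primary screen, cut at about 59% in these data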;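 note: 0% = DMSO wells with substrate and 100% = DMSO wells lacking glucose-6-phosphate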
A3A deaminase: blocks human APOBEC3A ssDNA deamination | P31941 | recombinant A3A, FAM/TAMRA ssDNA deamination fluorescence | inhibition, % at 20 µM | actives 0.41% (n = 330,000) | AID 493011;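 active = at least 40% inhibition at 20 µM here, with at most 30% in a related deaminase screen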;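 note: plate controls were A3A with DMSO for no effect and wells lacking A3A enzyme for full effect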
Target sequence (P31941 whole entry, looked up): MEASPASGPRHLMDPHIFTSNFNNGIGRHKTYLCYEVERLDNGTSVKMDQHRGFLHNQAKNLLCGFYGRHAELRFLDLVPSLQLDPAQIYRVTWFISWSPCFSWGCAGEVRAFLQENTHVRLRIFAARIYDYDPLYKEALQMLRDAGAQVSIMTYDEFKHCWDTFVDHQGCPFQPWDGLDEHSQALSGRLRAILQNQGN
APOBEC3G inh: APOBEC3G (human) deaminase inhibition; recombinant A3G, ssDNA deamination FAM/TAMRA fluorescence; inhibition, % at 20 µM; actives 0.28% (n = 330,000); Q9HC16;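 active = inhibition of at least 40% at 20 µM, with no more than 30% in the related APOBEC3A deaminase screen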;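 note: plate controls were DMSO wells with A3G for no effect and wells lacking A3G enzyme for full effect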
NadD inh: NadD (S. aureus) enzyme inhibition | purified NadD enzyme, colorimetric absorbance read-out | inhibition, % at 20 µM | actives 0.78% (n = 360,000) | AID 602399; in the data active = inhibition above about 26%
TAG inh: inhibitors of triacylglycerol accumulation. AID 651582. inhibition, % at 12.5 µM. actives 0.66% (n = 230,000). H9c2 cells, Nile Red lipid (TAG) fluorescence; cells loaded with 200 µM oleic acid;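 active = pattern-corrected inhibition of lipid staining of at least 50% with the nuclear-stain viability signal not falling by more than 50%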;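 note: 0% = DMSO wells and 100% = triacsin C control wells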
APOBEC3G confirm: APOBEC3G (human) deaminase inhibition, confirmed; shares compounds with APOBEC3G inh; recombinant A3G ssDNA deaminase, UDG/FAM-TAMRA fluorescence; inhibition, % at 20 µM; actives 72% (n = 890); AID 493152;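 active = inhibition reaching a set limit in any replicate at 20 µM, the limit being 80% of the first screen's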
UDG ctr A3G: inhibits E. coli UDG, flagging false APOBEC3G inhibitors; UDG counterscreen, FAM/TAMRA oligo fluorescence; shares compounds with APOBEC3G inh; inhibition, % at 20 µM; 710 tested, under 10 active; AID 504715;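 active = compounds giving 40% or more inhibition at 20 µM in any one of the three replicates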;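 note: plate controls were DMSO wells with UDG and oligo for no effect and DMSO wells lacking both for full effect; inhibitors lower the FAM signal released by uracil excision and alkaline cleavage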
Target sequence (P12295 whole entry, looked up): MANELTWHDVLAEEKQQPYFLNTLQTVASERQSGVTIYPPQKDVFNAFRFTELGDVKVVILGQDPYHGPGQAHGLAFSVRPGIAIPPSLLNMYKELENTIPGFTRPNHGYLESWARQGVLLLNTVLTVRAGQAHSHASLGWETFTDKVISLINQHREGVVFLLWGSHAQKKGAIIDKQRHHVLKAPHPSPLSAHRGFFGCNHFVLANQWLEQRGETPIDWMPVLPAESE
Numbers without * were called inactive. Rows were chosen to be rich in hits. Some 2.9% of all compounds tested hit in one or more screens of this group.

What do the screens show for `COC(=O)CCC(=O)Nc1sc(C)c(C)c1C(N)=O`?
H9c2 protect: -6; PfGluPho inh: 52; A3A deaminase: 0; APOBEC3G inh: 57*; NadD inh: 9; TAG inh: -16; APOBEC3G confirm: 55*; UDG ctr A3G: -1

How did O=S(=O)(c1ccc(N2CCN(CCO)CC2)nc1)N1CCCCC1 do in these assays?
H9c2 protect: 1; PfGluPho inh: 0; A3A deaminase: 4; APOBEC3G inh: 42*; NadD inh: -5; TAG inh: -5; APOBEC3G confirm: 0

What do the screens show for `O=S(=O)(Nc1ccc(O)c(Sc2nc3ccccc3s2)c1)c1ccc(Cl)cc1`?
H9c2 protect: -7; PfGluPho inh: -13; A3A deaminase: 0; APOBEC3G inh: 1; NadD inh: 2

Results for CCCC(C)c1nnc(NC(=O)CCS(=O)(=O)c2ccccc2)s1 (stereo unspecified) ?
H9c2 protect: -6; PfGluPho inh: 75*; A3A deaminase: 13; APOBEC3G inh: 66*; NadD inh: -3; APOBEC3G confirm: 56*; UDG ctr A3G: -4

Results for S=c1[nH]ncn1/N=C/c1ccc(Br)cc1 ?
H9c2 protect: 10; PfGluPho inh: 21; A3A deaminase: -5; APOBEC3G inh: 44*; NadD inh: 2; APOBEC3G confirm: 100*; UDG ctr A3G: -1

How did CC(C)(C)NC(=O)C1c2ccccc2OCC(=O)N1CCc1ccccc1 (stereo unspecified) do in these assays?
NadD inh: 7

Results for O=C(COC(=O)c1ccc(F)cc1F)Nc1cccc(S(=O)(=O)N2CCOCC2)c1 ?
H9c2 protect: -9; PfGluPho inh: 6; A3A deaminase: -2; APOBEC3G inh: -7; NadD inh: 4; TAG inh: 1

Results for O=c1[nH]c(SCc2n[nH]c(=S)n2-c2ccccc2)nc2ccccc12 ?
H9c2 protect: 22; PfGluPho inh: 26; A3A deaminase: -3; APOBEC3G inh: 60*; NadD inh: 2; TAG inh: 6; APOBEC3G confirm: 86*; UDG ctr A3G: -4

What do the screens show for `CCOc1ccc(N(CC)C(=O)c2nn(-c3ccc(OC)cc3)c(=O)c3c2c2ccccc2n3C)cc1`?
H9c2 protect: 18; PfGluPho inh: 8; A3A deaminase: 8; APOBEC3G inh: -8; NadD inh: 4

How did CCN(CC)CCNC(=O)C12CC3CC(CC(C3)C1)C2 do in these assays?
H9c2 protect: 9; PfGluPho inh: -11; A3A deaminase: 9; APOBEC3G inh: -1; NadD inh: -2; TAG inh: 7

Results for C=CCn1c(-c2cccc(Cl)c2)n[nH]c1=S ?
H9c2 protect: -5; PfGluPho inh: 5; A3A deaminase: -4; APOBEC3G inh: 49*; NadD inh: 3; TAG inh: 4; APOBEC3G confirm: 86*; UDG ctr A3G: -4

Results for N#Cc1c(N)sc(=S)c2c1CCCC2 ?
H9c2 protect: 6; PfGluPho inh: 44; A3A deaminase: 24; APOBEC3G inh: 47*; NadD inh: 0; TAG inh: -1; APOBEC3G confirm: 25

Results for NC(=S)N=Nc1ccc(NN=C(N)N)cc1 ?
H9c2 protect: -11; PfGluPho inh: 99*; A3A deaminase: 6; APOBEC3G inh: 45*; NadD inh: 19; TAG inh: -14; APOBEC3G confirm: 46*

Results for O=C1CC(c2ccc(O)c(O)c2)Oc2c1ccc(O)c2O (stereo unspecified) ?
H9c2 protect: 3; PfGluPho inh: 29; A3A deaminase: 25; APOBEC3G inh: 41*; NadD inh: 13; APOBEC3G confirm: 55*

How did O=C1c2ccccc2OC2(C=Cc3ccccc3O2)N1Cc1ccccc1 (stereo unspecified) do in these assays?
H9c2 protect: -16; PfGluPho inh: -11; A3A deaminase: -5; APOBEC3G inh: -7; NadD inh: 2; TAG inh: 24

Bioassay records (PubChem BioAssay)
